Results filed as inconclusive are left out. Where a call stands in place of a potency, no number is given. The source made the active and inactive calls. Calls come from the whole dose curve; as a rule, active = well fitted curve in the direction sought with a large enough effect; inconclusive = small, poorly fitted or top-dose-only effect, or another doubt; inactive = no such curve, though single readings can be large; an effect the other way counts as inactive or inconclusive.
Tests used:
[1] = biological target: Metallo-beta-lactamase type 2 (Klebsiella pneumoniae) (UniProt C7C422); test: qHTS to identify inhibitors of the New Delhi Metallo-beta-lactamase (NDM): assay validation screen against the NCATS LOPAC Collection (AID 1794843);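 note: nitrocefin turnover by NDM-1 measured as 485 nm absorbance at plateau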
Chain of Metallo-beta-lactamase type 2 (Klebsiella pneumoniae) (C7C422 whole entry, looked up): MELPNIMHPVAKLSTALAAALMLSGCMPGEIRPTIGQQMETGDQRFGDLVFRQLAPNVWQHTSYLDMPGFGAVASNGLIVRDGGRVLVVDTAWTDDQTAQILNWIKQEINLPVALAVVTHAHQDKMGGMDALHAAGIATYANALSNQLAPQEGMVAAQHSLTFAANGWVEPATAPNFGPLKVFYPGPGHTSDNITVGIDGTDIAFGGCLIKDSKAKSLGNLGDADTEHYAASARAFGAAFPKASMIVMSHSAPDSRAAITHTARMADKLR
Outline: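 Nitrocefin hydrolysis (50 uM substrate stock) by NDM-1, 2 nM final, was followed by 485 nm absorbance after compound preincubation; buffer was 50 mM HEPES pH 7.0, 1 uM ZnSO4, 0.01% Tween20.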

[2] = biological target: Glutathione peroxidase 1 (Homo sapiens) (UniProt P07203); test: Primary qHTS Assay for Inhibitors of Recombinant Selenoprotein Glutathione Peroxidase 1 (GPX1) (AID 1845191); note: nearly all actives have a fitted effect of over 65% in size
Chain of Glutathione peroxidase 1 (Homo sapiens) (P07203 whole entry, looked up): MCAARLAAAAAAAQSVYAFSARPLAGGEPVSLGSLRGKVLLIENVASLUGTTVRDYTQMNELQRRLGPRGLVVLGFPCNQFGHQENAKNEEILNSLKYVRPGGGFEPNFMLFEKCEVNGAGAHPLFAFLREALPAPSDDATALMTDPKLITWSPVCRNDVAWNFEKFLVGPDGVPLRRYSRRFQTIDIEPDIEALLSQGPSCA
Outline: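 10 nM GPX1 + cpd, 30 min RT; start w/ 1 mM GSH, 0.5 mM cumene hydroperoxide, 0.5 mM NADPH, 100 nM GR, 0.01% BSA; buffer 50 mM Tris-HCl pH 7.5, 2 mM EDTA, 150 mM NaCl; Fl 340/450, 0 & 15 min.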

[3] = biological target: Phospholipid hydroperoxide glutathione peroxidase GPX4 (Homo sapiens) (UniProt P36969); test: Primary qHTS Assay for Inhibitors of Recombinant Selenoprotein Glutathione Peroxidase 4 (GPX4) (AID 1845192); note: nearly all actives have a fitted effect of over 65% in size
Chain of Phospholipid hydroperoxide glutathione peroxidase GPX4 (Homo sapiens) (P36969 whole entry, looked up): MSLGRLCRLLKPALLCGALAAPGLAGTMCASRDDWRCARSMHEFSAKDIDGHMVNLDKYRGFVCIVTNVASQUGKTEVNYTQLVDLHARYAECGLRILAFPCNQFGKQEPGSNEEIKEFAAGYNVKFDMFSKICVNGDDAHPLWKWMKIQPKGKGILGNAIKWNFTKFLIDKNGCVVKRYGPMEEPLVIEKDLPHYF
Outline: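 NADPH consumption, followed by fluorescence at 340/450 nm between 0 and 15 min, reports GPX4 activity via coupled glutathione reductase (100 nM). Enzyme 200 nM was pre-exposed to compound 30 min; 0.5 mM cumene hydroperoxide and 1 mM GSH served as substrates.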

[4] = biological target: Luciferin 4-monooxygenase (Photinus pyralis) (UniProt P08659); test: Primary firefly luciferase (FLuc) qHTS assay for identification of artifact compounds. (AID 1845220); conditions: outcome: dose series up to 54.1 µM; note: nearly all actives have a fitted effect of over 60% in size
Outline: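 Compounds sat 15 min at room temperature with 10 uM luciferin and 10 uM ATP (pH 7.6 Tris acetate). Firefly luciferase (10 nM final) was then added, and luminescence was read 5 min later. Data normalized to no-enzyme and DMSO controls were Hill-fitted.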

[5] = Primary fluorescence-based thiol-reactive (MSTI) qHTS assay for identification of artifact compounds. (AID 1845221);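 note: thiol-reactive compounds lower the probe fluorescence signal; nearly all actives have a fitted effect of over 65% in size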
Outline: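 Probe: MSTI 4 uM, PBS pH 7.4, 2% DMSO. Incubation 1 h, RT, light-protected. Readout fluorescence 525/598 nm.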

[6] = system: Nanoluciferase (engineered Oplophorus gracilirostris luciferase); test: Primary Nanoluciferase (NLuc) qHTS assay for identification of artifact compounds. (AID 1845222)
Outline: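 Luminescence from secreted NLuc (filtered, 1:55-diluted S16 cell medium) read 5 min after Nano-Glo substrate; compounds preincubated 15 min, RT. Hill fits of inhibition normalized to DMSO and no-enzyme.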

[7] = Primary redox qHTS assay for identification of artifact compounds. (AID 1845223)
Outline: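 Amplex Red (25 uM) and HRP (250 mU/mL) in HBSS, with compounds for 15 min, then 250 uM DTT for 30 min, room temperature, dark. Fluorescence 525/598 nm read; normalized to DMSO and 10 uM DA3003; Hill fit.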

[8] = Quantitative High-Throughput drug screen in 47 multiple myeloma cell lines against the NCATS MIPE library collection: EJM_DSMZ cell viability assay (AID 1918926; note: nearly all actives have a fitted effect of over 30% in size; note: potency is the fitted concentration of half-maximal effect)
Outline: (§1)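 Luminescent ATP measurement with CellTiter-Glo gives viability, scaled between DMSO-only wells (100%) and media-only wells (0%). Cells, 500 per well, faced library compounds for 48 hours at 37C.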

[9] = Quantitative High-Throughput drug screen in 47 multiple myeloma cell lines against the NCATS MIPE library collection: AMO1_DSMZ cell viability assay (AID 1918927; note: nearly all actives have a fitted effect of over 30% in size; note: potency is the fitted concentration of half-maximal effect)
Outline: as §1

[10] = Quantitative High-Throughput drug screen in 47 multiple myeloma cell lines against the NCATS MIPE library collection: ARD_JJKsccE7 cell viability assay (AID 1918929; note: potency is the fitted concentration of half-maximal effect)
Outline: as §1

[11] = Quantitative High-Throughput drug screen in 47 multiple myeloma cell lines against the NCATS MIPE library collection: Karpas620_DSMZ cell viability assay (AID 1918959); note: nearly all actives have a fitted effect of over 30% in size; note: potency is the fitted concentration of half-maximal effect
Outline: as §1

[12] = Quantitative High-Throughput drug screen in 47 multiple myeloma cell lines against the NCATS MIPE library collection: KMM1_JCRB cell viability assay (AID 1918960); note: nearly all actives have a fitted effect of over 30% in size; note: potency is the fitted concentration of half-maximal effect
Outline: (§2)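 Luminescence from CellTiter-Glo, taken after 5 min at room temperature, reports cellular ATP as viability. Cells (500 per well) had been treated 48 h at 37 °C with MIPE 4.0 compounds, scaled between DMSO and medium-only controls.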

[13] = Quantitative High-Throughput drug screen in 47 multiple myeloma cell lines against the NCATS MIPE library collection: Karpas417_ECACC cell viability assay (AID 1918961); conditions: Karpas417 myeloma viability, CellTiter-Glo ATP luminescence, 48 h; viability (% of DMSO): at 45.8 µM (top of the series); note: potency is the fitted concentration of half-maximal effect
Outline: (§3)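 Steps: seed 500 cells per well; pin-transfer MIPE 4.0 library; incubate 48 h at 37C, 5% CO2, humidified; add CellTiter-Glo, 5 min room temperature; read luminescence.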

[14] = Quantitative High-Throughput drug screen in 47 multiple myeloma cell lines against the NCATS MIPE library collection: JIM3_ECACC cell viability assay (AID 1918963; note: nearly all actives have a fitted effect of over 35% in size; note: potency is the fitted concentration of half-maximal effect)
Outline: as §1

[15] = Quantitative High-Throughput drug screen in 47 multiple myeloma cell lines against the NCATS MIPE library collection: INA6_PLB cell viability assay (AID 1918965; note: nearly all actives have a fitted effect of over 55% in size; note: potency is the fitted concentration of half-maximal effect)
Outline: as §3

[16] = Quantitative High-Throughput drug screen in 47 multiple myeloma cell lines against the NCATS MIPE library collection: JJN3_DSMZ cell viability assay (AID 1918966; note: nearly all actives have a fitted effect of over 50% in size; note: potency is the fitted concentration of half-maximal effect)
Outline: as §1

[17] = Quantitative High-Throughput drug screen in 47 multiple myeloma cell lines against the NCATS MIPE library collection: H1112_PLB cell viability assay (AID 1918967; note: nearly all actives have a fitted effect of over 30% in size; note: potency is the fitted concentration of half-maximal effect)
Outline: as §1

[18] = Quantitative High-Throughput drug screen in 47 multiple myeloma cell lines against the NCATS MIPE library collection: FR4_PLB cell viability assay (AID 1918924; note: nearly all actives have a fitted effect of over 35% in size; note: potency is the fitted concentration of half-maximal effect)
Outline: as §1

[19] = Quantitative High-Throughput drug screen in 47 multiple myeloma cell lines against the NCATS MIPE library collection: ARP1_JJKsccF8 cell viability assay (AID 1918928; note: nearly all actives have a fitted effect of over 40% in size; note: potency is the fitted concentration of half-maximal effect)
Outline: as §2

[20] = HepG2 viability counterscreen (readout 1: protease activity) against the NCATS DSHEA and TCM libraries (AID 1794841);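 note: cells exposed to compounds for about 24 h before the protease read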
Outline: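 HepG2 cells, 1,000/well, attached ~4 h, then exposed ~24 h at 37C to substances. Protease activity read by fluorescence of 25 uM GF-AFC (Ex/Em 380/510 nm) after 30 min; ATP then by CellTiter-Glo luminescence.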

## CC(O)(CS(=O)(=O)c1ccc(F)cc1)C(=O)Nc1ccc(C#N)c(C(F)(F)F)c1 (stereo unspecified)
[1]
  outcome: inactive
[2]
  Potency: inactive
[3]
  Potency: inactive
[4]
  outcome: inactive
[5]
  outcome: inactive
[6]
  outcome: inactive
[7]
  outcome: inactive
[8]
  Potency: 187 nM (active)
[9]
  Potency: 662 nM (active)
[10]
  Potency: 1660 nM (active)
[11]
  Potency: 2090 nM (active)
[12]
  Potency: 2640 nM (active)
[13]
  Potency: 372 nM (active)
[14]
  Potency: 2960 nM (active)
[15]
  Potency: 590 nM (active)
[16]
  Potency: 4690 nM (active)
[17]
  Potency: 235 nM (active)

## CNCC(O)c1ccc(O)cc1 (stereo unspecified)
[1]
  outcome: inactive
[2]
  Potency: inactive
[3]
  Potency: inactive
[18]
  Potency: inactive
[8]
  Potency: inactive
[9]
  Potency: inactive
[19]
  Potency: inactive
[10]
  Potency: inactive
[11]
  Potency: inactive
[13]
  viability (% of DMSO): 80.8% (active)
[14]
  Potency: inactive
[15]
  Potency: inactive
[17]
  Potency: inactive

## CCC1(C2=NCCN2)Cc2ccccc2O1 (stereo unspecified)
[1]
  outcome: inactive
[2]
  Potency: inactive
[3]
  Potency: inactive

## c1ccc2c(c1)OCC(C1=NCCN1)O2 (stereo unspecified)
[1]
  outcome: inactive
[2]
  Potency: inactive
[3]
  Potency: inactive

## NCC(O)c1ccc(O)cc1 (stereo unspecified)
[1]
  outcome: inactive
[2]
  Potency: inactive
[3]
  Potency: inactive

## COc1ccc(C(CN(C)C)C2(O)CCCCC2)cc1 (stereo unspecified)
[1]
  outcome: inactive
[2]
  Potency: inactive
[3]
  Potency: inactive
[18]
  Potency: inactive
[19]
  Potency: inactive
[10]
  Potency: inactive
[11]
  Potency: inactive
[14]
  Potency: inactive

## CC(C)=CCOc1c2occc2cc2ccc(=O)oc12
[20]
  outcome: inactive
[1]
  outcome: inactive
[2]
  Potency: inactive
[3]
  Potency: inactive

## Cn1c(CCCC(=O)O)nc2cc(N(CCCl)CCCl)ccc21
[18]
  Potency: 16600 nM (active)
[10]
  Potency: inactive
[12]
  Potency: inactive

## O=c1[nH]c2ccccc2n1CCCN1CCC(n2c(=O)[nH]c3cc(Cl)ccc32)CC1
[18]
  Potency: inactive
[16]
  Potency: inactive

## Cc1cccc(C)c1NC(=O)CN1CCCC1=O
[8]
  Potency: inactive
[19]
  Potency: inactive
[10]
  Potency: inactive
[12]
  Potency: inactive
[17]
  Potency: inactive

## CCCC(C)(COC(N)=O)COC(=O)NC(C)C (stereo unspecified)
[8]
  Potency: inactive
[9]
  Potency: inactive
[19]
  Potency: inactive
[11]
  Potency: inactive
[12]
  Potency: inactive
[13]
  viability (% of DMSO): 64.9% (active)
[15]
  Potency: inactive
[17]
  Potency: inactive

## O=P1(NCCCl)OCCCN1CCCl (stereo unspecified)
[2]
  Potency: inactive
[3]
  Potency: inactive
[18]
  Potency: 16600 nM (active)
[8]
  Potency: inactive
[9]
  Potency: 5900 nM (active)
[14]
  Potency: 20900 nM (active)

## COc1ccc(C(=O)c2c(C)n(CCN3CCOCC3)c3ccccc23)cc1
[2]
  Potency: inactive
[3]
  Potency: inactive
[8]
  Potency: inactive
[9]
  Potency: inactive
[19]
  Potency: inactive
[10]
  Potency: inactive
[12]
  Potency: inactive
[14]
  Potency: inactive
[17]
  Potency: inactive

## CN(C)[C@@H]1C(=O)C(C(N)=O)=C(O)[C@@]2(O)C(=O)C3=C(O)c4c(O)cccc4[C@@](C)(O)[C@H]3C[C@@H]12
[2]
  Potency: inactive
[3]
  Potency: inactive
[8]
  Potency: inactive
[9]
  Potency: inactive
[19]
  Potency: 16600 nM (active)
[10]
  Potency: inactive
[11]
  Potency: inactive
[12]
  Potency: inactive
[13]
  Potency: inactive
[17]
  Potency: inactive

## Cc1sc2c(c1C)C(c1ccc(Cl)cc1)=N[C@@H](CC(=O)OC(C)(C)C)c1nnc(C)n1-2
[2]
  Potency: inactive
[3]
  Potency: inactive
[18]
  Potency: 332 nM (active)
[9]
  Potency: 83.3 nM (active)
[19]
  Potency: 209 nM (active)
[10]
  Potency: 41.8 nM (active)
[11]
  Potency: 132 nM (active)
[12]
  Potency: 66.2 nM (active)
[14]
  Potency: 1660 nM (active)
[15]
  Potency: 29.6 nM (active)
[16]
  Potency: 296 nM (active)
[17]
  Potency: 6620 nM (active)

## COC1(CS(=O)c2ccccc2)CCN(CCc2c[nH]c3ccc(F)cc23)CC1 (stereo unspecified)
[2]
  Potency: inactive
[3]
  Potency: inactive
[18]
  Potency: inactive
[8]
  Potency: inactive
[19]
  Potency: inactive
[10]
  Potency: inactive
[13]
  Potency: inactive
[14]
  Potency: inactive
[16]
  Potency: inactive
[17]
  Potency: inactive
